An excerpt weighted towards active compounds, which were near 2.4% of everything screened.
VLA-4 agonist: allosterically activates the human VLA-4 integrin. P13612. Jurkat cells, LDV-FITC binding, flow cytometry. activation, % at 10 µM (by protocol). 24,000 tested, under 10 active. AID 528;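 active means fluorescent ligand binding to cells raised by more than 40% of the manganese-induced maximum; inconclusive means compound's own fluorescence above 85% of the ligand control signal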;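 further: 0% = ligand binding without compound and 100% = manganese-stimulated maximal binding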
FPRL1 binder: ligands of human FPRL1, also counter-screen for FPR ligands; actives 0.3% (n = 24,000); P25090; inhibition, % (no concentration beside the values); FPRL1-expressing cells, fluorescent ligand binding inhibition, flow cytometry;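 further: 0% = buffer alone and 100% = receptor blocker peptide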
Target sequence (P25090 whole entry, looked up): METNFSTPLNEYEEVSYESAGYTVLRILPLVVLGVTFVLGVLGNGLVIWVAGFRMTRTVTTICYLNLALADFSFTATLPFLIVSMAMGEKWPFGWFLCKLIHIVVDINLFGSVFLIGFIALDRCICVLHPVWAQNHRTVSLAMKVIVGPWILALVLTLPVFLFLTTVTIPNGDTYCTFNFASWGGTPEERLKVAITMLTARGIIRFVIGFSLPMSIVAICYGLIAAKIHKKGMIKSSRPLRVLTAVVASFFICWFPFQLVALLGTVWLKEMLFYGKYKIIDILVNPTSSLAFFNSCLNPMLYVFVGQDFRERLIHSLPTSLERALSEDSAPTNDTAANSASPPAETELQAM
FPR binder: human FPR ligand, with FPRL1 counter-screen; P21462; inhibition, % (concentration not given with the values); actives 0.74% (n = 24,000); FPR-expressing cells, fluorescent ligand binding, flow cytometry;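 further: 0% = buffer wells and 100% = receptor blocker peptide wells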
VLA-4 antagonist: inhibition of LDV-FITC ligand binding to human VLA-4 integrin; Jurkat cells, LDV-FITC binding with Mn2+, flow cytometry; 100% = Mn2+-driven binding gain fully reversed; actives 0.2% (n = 24,000); inhibition, % at 10 µM (by protocol); P13612;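 active means inhibition above 50%; inconclusive means compound itself fluorescent, judged against control cell fluorescence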;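 further: 0% = Mn2+ stimulated cells lacking compound and 100% = ligand binding without Mn2+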
Jurkat autofluor: compound fluoresces in Jurkat cells, VLA-4 screen interference. compound autofluorescence, flow cytometry; stronger effect = higher value; 1 = vehicle-only cell background. fluorescence ratio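 (tested at 10 µM compound in the well)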. actives 0.61% (n = 24,000);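 active means fluorescence ratio above 2.44, which is 1 plus 3 SD of all ratios; inconclusive means signal too bright to measure linearly, ratio around 10 or more; inactive means fluorescence ratio below 2.44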;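 further: green fluorescence of cells measured with 488 nm excitation and 530 nm emission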
LNCaP diff act: LNCaP prostate cell differentiation activation; flow cytometry side scatter, 4 d; side scatter shift, % at 10 µM; actives 0.56% (n = 24,000);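 active means side scatter shift above 30%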;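 further: androgen-responsive LNCaP prostate cancer cells in charcoal-stripped serum medium; percent of cells past a gate set so DMSO wells show 10% shift; higher shift means more granular cells and more differentiation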
An asterisk follows results filed as active; ? = inconclusive; . = not tested or not shown. Unless noted, no stated cut-off is given here; in the data, active means inhibition above about 30%; inconclusive means no clear call, values can overlap the other calls; inactive means below that.

SMILES	VLA-4 agonist	FPRL1 binder	FPR binder	VLA-4 antagonist	Jurkat autofluor	LNCaP diff act
CCCSc1nnc(Cn2c(=O)sc3ccccc32)n1-c1ccccc1	3	2	3	-2	0.92	14
COc1ccc(S(=O)(=O)C(C#N)c2nc3ccccc3nc2N2CCCC(C)C2)cc1 (stereo not drawn)	?	-5	5	?	3*	9
O=C1c2ccccc2-c2nc3ncnn3c(-c3ccccc3Cl)c21	?	-14	-12	?	3.7*	4
O=c1c2c(nc3c(-c4cccc5ccccc45)c[nH]n13)CCC2	.	-1	-14	.	.	.
O=c1cc(N2CCN(c3ccc(F)cc3)CC2)[nH]c(=O)n1C1CCCCC1	-4	-5	3	30	0.87	34*
CCCC(=O)Nc1nnc(CC(=O)N2CCCC2)s1	0	1	-7	-5	0.98	9
CC(C)(C)Nc1nc(NC(C)(C)C)nc(-n2ccnc2)n1	-5	1	0	-3	0.97	2
Cc1cc(C)cc(-n2cc3c(=O)n(C)c(=O)n(C)c3c2)c1	-5	24	32*	-13	1	6
O=C(C1=C(O)C(=O)N(c2ncccn2)C1c1ccc(Cl)c(Cl)c1)c1ccco1 (stereo not drawn)	.	29	45*	.	.	.
COc1ccc(OC)c(C2C(C(=O)c3cc4ccccc4o3)=C(O)C(=O)N2c2cc(C)on2)c1 (stereo not drawn)	.	-2	33*	.	.	.
CCOc1ccc(CC(=O)N2CCN(c3ccc(N4CCOCC4)nn3)CC2)cc1OCC	1	4	1	-3	1	7
CC(=O)SCC(=O)N=c1sc2cc(F)ccc2n1C	8	34*	56*	-15	0.99	14
Cc1ccc(S(=O)(=O)Cn2nnnc2CN(Cc2ccco2)CC2CCCO2)cc1 (stereo not drawn)	0	-2	-6	-8	1.1	14
COc1cccc2c1C(=O)c1c(O)c3c(c(O)c1C2=O)C[C@@](O)(C(C)=O)C[C@@H]3O[C@H]1C[C@H](N)[C@H](O)[C@H](C)O1	?	32*	-15	?	?	13
CCOC(=O)Nc1cc(OCC)c(NC(=O)C2CC2)cc1OCC	0	-3	-4	-18	1.1	4
CCOc1cc(C2C(C(=O)c3ccc(C)o3)=C(O)C(=O)N2CCc2ccccc2)ccc1O (stereo not drawn)	.	-9	90*	.	.	.
CCOC(=O)c1cc2c(=O)n3cccc(C)c3nc2n(Cc2ccco2)c1=NC(=O)c1cccnc1	?	-7	0	?	5.5*	9
